Experimental data published in PubChem BioAssay (Tox21).
Unmarked numbers belong to inactive results. Calls of active or inactive are those of the source. Unless noted, calls follow the shape of the dose curve; as a rule, active = well fitted curve in the direction sought with a large enough effect in the repeat runs; inconclusive = weak or mixed curves; inactive = no such curve, though single readings can be large; an effect the other way counts as inactive or inconclusive.

Legend:
[1] = qHTS assay to identify small molecule antagonists of the glucocorticoid receptor (GR) signaling pathway - cell viability counter screen (AID 720693); also: nearly all actives have a fitted effect of over 55% in size; also: potency is read from the fitted curve at half-maximal effect
[2] = qHTS assay for identifying genotoxic compounds that show differential cytotoxicity against isogenic chicken DT40 cell lines with known DNA damage response pathways - wild type cell line (AID 743012); also: nearly all actives have a fitted effect of over 60% in size; also: potency is read from the fitted curve at half-maximal effect
Method in brief: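 First, wild type DT40 cells were plated at 300 per well and equilibrated about 0.5 h at 37 C/5% CO2. Next, compounds in DMSO were added and exposure lasted 40 h. Finally, CellTiter-Glo was added for 30 min at room temperature and luminescence recorded.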

[3] = qHTS assay for identifying genotoxic compounds that show differential cytotoxicity against isogenic chicken DT40 cell lines with known DNA damage response pathways - Rev3 mutant cell line (AID 743014); also: nearly all actives have a fitted effect of over 55% in size; also: potency is read from the fitted curve at half-maximal effect
[4] = qHTS assay for identifying genotoxic compounds that show differential cytotoxicity against isogenic chicken DT40 cell lines with known DNA damage response pathways - Rad54/Ku70 mutant cell line (AID 743015); also: nearly all actives have a fitted effect of over 60% in size; also: potency is read from the fitted curve at half-maximal effect
[5] = qHTS assay to identify small molecule antagonists of the thyroid receptor (TR) signaling pathway - cell viability counter screen (AID 743064); also: nearly all actives have a fitted effect of over 50% in size; also: potency is read from the fitted curve at half-maximal effect
Method in brief: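 GH3.TRE-Luc cells, 4 h pre-plating; cpd + T3 1 nM final; 37 °C 23.5 h; CellTiter-Fluor 30 min; fluorescence read.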

[6] = qHTS assay to identify small molecule antagonists of the thyroid receptor (TR) signaling pathway (AID 743065); also: nearly all actives have a fitted effect of over 55% in size; also: potency is read from the fitted curve at half-maximal effect
Method in brief: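 GH3.TRE-Luc rat pituitary cells (two TREs driving luciferase) were dosed with compound, then stimulated with 1 nM T3 (final) for 23.5 h at 37 C. ONE-Glo luminescence was the read-out, with CellTiter-Fluor fluorescence as the cytotoxicity counter-screen.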

[7] = system: thyroid hormone receptor (rat, GH3 cells); experiment: qHTS assay to identify small molecule agonists of the thyroid receptor (TR) signaling pathway (AID 743066; calls by dose curve; also: % is scaled to controls: 0 for no effect and ±100 for the full control effect)
Aromatase (Homo sapiens) = Aromatase (Homo sapiens) (UniProt P11511); experiment: qHTS assay to identify aromatase inhibitors (AID 743083); also: nearly all actives have a fitted effect of over 55% in size; also: potency is read from the fitted curve at half-maximal effect
[8] = qHTS assay to identify small molecule antagonists of the androgen receptor (AR) signaling pathway using the MDA cell line - cell viability counter screen (AID 743041; also: % is scaled to controls: 0 for no effect and ±100 for the full control effect; nearly all actives have a fitted effect of over 45% in size)
Method in brief: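 MDA-kb2 AR-luc cells (MMTV-luciferase, AR/GR responsive) treated with compounds plus R1881 agonist for 16 h at 37C. CellTiter-Fluor added at 15.5 h; fluorescence read after 30 min in the same wells.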

[9] = biological target: Estrogen receptor (Homo sapiens) (UniProt P03372); experiment: qHTS assay to identify small molecule antagonists of the estrogen receptor alpha (ER-alpha) signaling pathway (AID 743069; active = well fitted curve in the direction sought with a large enough effect in the signal ratio in the repeat runs, not every such curve was filed as active; inconclusive = weak or mixed curves, or effect the other way; inactive = no such curve, though single readings can be large or run the other way; the % refers to the signal ratio; also: potency is read from the fitted curve at half-maximal effect)
Method in brief: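 HEK293 ER-alpha-UAS-bla GripTite cells, held overnight in 2% charcoal-stripped FBS, 5,000 cells/well, preincubated 4 h, then compound plus 17beta-estradiol for 18 h at 37C. Beta-lactamase read by LiveBLAzer B/G FRET substrate, 2 h at room temperature.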

[10] = qHTS assay to identify small molecule antagonists of the estrogen receptor alpha (ER-alpha) signaling pathway - cell viability counter screen (AID 743074; calls by dose curve;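 also: HEK293 cells carrying ER-alpha-UAS-bla reporter stimulated with 17beta-estradiol; nearly all actives have a fitted effect of over 45% in size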; also: potency is read from the fitted curve at half-maximal effect)
[11] = qHTS assay to identify small molecule antagonists of the estrogen receptor alpha (ER-alpha) signaling pathway using the BG1 cell line - cell viability counter screen (AID 743081);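 also: compound given together with 17beta-estradiol as the ER stimulus; nearly all actives have a fitted effect of over 45% in size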; also: potency is read from the fitted curve at half-maximal effect
[12] = biological target: Estrogen receptor (Homo sapiens) (UniProt P03372); experiment: qHTS assay to identify small molecule agonists of the estrogen receptor alpha (ER-alpha) signaling pathway (AID 743075; calls by dose curve; also: % is scaled to controls: 0 for no effect and ±100 for the full control effect); conditions: HEK293 ER-alpha-UAS-bla, beta-lactamase FRET ratio, 18 h; activation: at 70.1 µM (top of the series)
[13] = biological target: Estrogen receptor (Homo sapiens) (UniProt P03372); experiment: qHTS assay to identify small molecule agonists of the estrogen receptor alpha (ER-alpha) signaling pathway using the BG1 cell line (AID 743079); conditions: BG1Luc4E2 cells, ERE-luciferase agonist, 22 h; at 70.3 µM (top of the series); also: % is scaled to controls: 0 for no effect and ±100 for the full control effect; nearly all actives have a fitted effect of over 20% in size
[14] = qHTS assay to identify small molecule antagonists of the estrogen receptor alpha (ER-alpha) signaling pathway using the BG1 cell line (AID 743080; calls by dose curve;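 also: BG1 cells stimulated with 17beta-estradiol alongside compound; nearly all actives have a fitted effect of over 25% in size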; also: potency is read from the fitted curve at half-maximal effect)
Method in brief: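 After 5 days in phenol-red-free 10% charcoal-stripped FBS medium, BG1-Luc-4E2 cells were seeded, left 24 h at 37 C, co-treated with compounds and 17beta-estradiol for 21.5 h, then assayed for viability and luciferase.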

[15] = biological target: Androgen receptor (Homo sapiens) (UniProt P10275); experiment: qHTS assay to identify small molecule antagonists of the androgen receptor (AR) signaling pathway (AID 743035; active = well fitted inhibition curve with a large enough effect in the signal ratio in the repeat runs, not every such curve was filed as active; inconclusive = weak or mixed curves, or effect the other way; inactive = no such curve, though single readings can be large or run the other way; the % refers to the signal ratio; also: potency is read from the fitted curve at half-maximal effect)
Method in brief: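 Beta-lactamase FRET read (2 h RT incubation with LiveBLAzer B/G) following 16 h of compound plus R1881 treatment of AR-UAS-bla HEK293 cells, which had been pre-incubated 4 h at 37C.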

[16] = biological target: Androgen receptor (Homo sapiens) (UniProt P10275); experiment: qHTS assay to identify small molecule agonists of the androgen receptor (AR) signaling pathway using the MDA cell line (AID 743040; also: % is scaled to controls: 0 for no effect and ±100 for the full control effect; nearly all actives have a fitted effect of over 20% in size)
Method in brief: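 MDA-kb2 breast carcinoma cells carrying MMTV-luciferase (responsive to AR and GR), plated 5 h then treated 16 h with compounds at 37C, 0% CO2. Read-out was ONE-Glo luminescence after 30 min at room temperature.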

[17] = biological target: Androgen receptor (Homo sapiens) (UniProt P10275); experiment: qHTS assay to identify small molecule antagonists of the androgen receptor (AR) signaling pathway using the MDA cell line (AID 743042; also: nearly all actives have a fitted effect of over 55% in size; also: potency is read from the fitted curve at half-maximal effect)
Method in brief: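 MDA-kb2 breast carcinoma cells carrying MMTV-luciferase (AR/GR responsive) were co-treated with compounds and the agonist R1881 for 16 h at 37C. Inhibition read as ONE-Glo luminescence; CellTiter-Fluor fluorescence measured in parallel for cytotoxicity.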

Sequence of Aromatase (Homo sapiens) (P11511 whole entry, looked up): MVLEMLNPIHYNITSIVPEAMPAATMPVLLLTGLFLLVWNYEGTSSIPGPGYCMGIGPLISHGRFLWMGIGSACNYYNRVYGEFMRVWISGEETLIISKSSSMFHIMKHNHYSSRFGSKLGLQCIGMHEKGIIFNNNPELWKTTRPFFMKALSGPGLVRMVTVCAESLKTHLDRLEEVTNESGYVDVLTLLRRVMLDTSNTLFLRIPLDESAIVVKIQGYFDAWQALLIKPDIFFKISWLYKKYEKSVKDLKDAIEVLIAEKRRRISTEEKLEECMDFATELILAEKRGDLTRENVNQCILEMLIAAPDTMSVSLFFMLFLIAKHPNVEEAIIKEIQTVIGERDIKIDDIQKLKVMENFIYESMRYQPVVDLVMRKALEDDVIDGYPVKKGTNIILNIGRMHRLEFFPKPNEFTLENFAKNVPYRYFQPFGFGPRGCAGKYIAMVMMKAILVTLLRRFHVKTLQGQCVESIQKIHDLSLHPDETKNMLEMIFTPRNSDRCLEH
Sequence of Estrogen receptor (Homo sapiens) (P03372 whole entry, looked up): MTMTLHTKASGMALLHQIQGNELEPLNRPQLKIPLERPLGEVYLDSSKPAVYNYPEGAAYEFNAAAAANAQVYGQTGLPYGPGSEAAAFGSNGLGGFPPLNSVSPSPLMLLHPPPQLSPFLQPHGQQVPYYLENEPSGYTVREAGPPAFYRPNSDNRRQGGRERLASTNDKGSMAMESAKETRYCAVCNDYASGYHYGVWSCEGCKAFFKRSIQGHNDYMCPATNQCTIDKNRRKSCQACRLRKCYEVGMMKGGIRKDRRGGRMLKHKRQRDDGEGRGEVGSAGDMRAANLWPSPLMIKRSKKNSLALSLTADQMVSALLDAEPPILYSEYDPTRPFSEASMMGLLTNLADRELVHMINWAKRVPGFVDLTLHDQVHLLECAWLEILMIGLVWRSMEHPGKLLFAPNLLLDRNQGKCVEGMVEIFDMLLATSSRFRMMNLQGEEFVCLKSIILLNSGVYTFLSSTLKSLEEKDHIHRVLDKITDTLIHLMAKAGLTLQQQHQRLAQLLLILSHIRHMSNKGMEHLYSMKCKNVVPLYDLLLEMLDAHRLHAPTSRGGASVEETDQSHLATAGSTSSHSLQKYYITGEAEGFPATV
Sequence of Androgen receptor (Homo sapiens) (P10275 whole entry, looked up): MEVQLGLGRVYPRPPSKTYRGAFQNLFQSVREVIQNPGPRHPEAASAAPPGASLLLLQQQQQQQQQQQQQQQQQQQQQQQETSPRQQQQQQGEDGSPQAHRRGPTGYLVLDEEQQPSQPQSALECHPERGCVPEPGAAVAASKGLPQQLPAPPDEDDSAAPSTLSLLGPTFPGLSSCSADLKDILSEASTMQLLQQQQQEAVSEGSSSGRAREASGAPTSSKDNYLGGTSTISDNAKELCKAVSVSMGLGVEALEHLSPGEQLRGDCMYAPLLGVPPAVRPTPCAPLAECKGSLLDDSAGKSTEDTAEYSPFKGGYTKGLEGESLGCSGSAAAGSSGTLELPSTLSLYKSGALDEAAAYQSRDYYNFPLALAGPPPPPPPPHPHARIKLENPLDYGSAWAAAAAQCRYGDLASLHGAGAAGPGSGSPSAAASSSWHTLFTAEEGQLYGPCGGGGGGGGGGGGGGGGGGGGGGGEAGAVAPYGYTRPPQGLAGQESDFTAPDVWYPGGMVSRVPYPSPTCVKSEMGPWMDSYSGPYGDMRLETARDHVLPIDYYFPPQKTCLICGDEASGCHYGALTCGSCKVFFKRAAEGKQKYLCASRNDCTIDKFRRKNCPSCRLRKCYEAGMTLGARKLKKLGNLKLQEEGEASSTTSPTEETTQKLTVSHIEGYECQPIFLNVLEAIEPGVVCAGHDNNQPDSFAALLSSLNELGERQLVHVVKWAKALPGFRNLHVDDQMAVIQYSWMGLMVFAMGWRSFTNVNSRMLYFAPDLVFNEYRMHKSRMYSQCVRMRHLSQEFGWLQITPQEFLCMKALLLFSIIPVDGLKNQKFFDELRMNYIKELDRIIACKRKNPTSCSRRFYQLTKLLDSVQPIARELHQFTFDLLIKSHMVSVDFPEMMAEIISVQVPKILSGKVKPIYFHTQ

Compound	Potency [1]	Potency [2]	Potency [3]	Potency [4]	Potency [5]	Potency [6]	Potency [7]	Potency (Aromatase (Homo sapiens))	Potency [8]	Potency [9]	Potency [10]	Potency [11]	Potency [12]	activation [13] [%]	Potency [14]	Potency [15]	Potency [16]	Potency [17]
N=C1N=C(N)c2cc3ccccc3cc21	21.9 µM (active)	9.69 µM (active)	27.3 µM (active)	27.3 µM (active)	12.9 µM (active)	13.7 µM (active)	inactive	19.9 µM (active)										
COc1c(C)c2c(c(O)c1C/C=C(\C)CCC(=O)O)C(=O)OC2	inactive	0.16 µM (active)	0.16 µM (active)	0.202 µM (active)	0.717 µM (active)	0.507 µM (active)	inactive	inactive	inactive	0.512 µM [inconclusive] (active)	inactive	inactive						
CCOC(=O)O[C@H](C)OC(=O)c1ccc2c(c1)cc(C(=O)NC1CCN(C(C)C)CC1)n2Cc1cc(-c2ccc(Cl)s2)on1	20.4 µM (active)	6.41 µM (active)	11.4 µM (active)	11.4 µM (active)	5.09 µM (active)	4.54 µM (active)		14.3 µM (active)			45.8 µM (active)	inactive						
COCCCC/C(=N\OCCN)c1ccc(C(F)(F)F)cc1	inactive	6.68 µM (active)	9.44 µM (active)	10.6 µM (active)	13.3 µM (active)	11.9 µM (active)		21.1 µM (active)		inactive		inactive	inactive	-27	inactive			
O=C(N/N=C/c1ccccc1O)c1ccncc1	inactive	4.22 µM (active)	2.98 µM (active)	5.96 µM (active)		29.8 µM (active)		5.96 µM (active)	inactive		inactive	inactive			18.8 µM (active)			
C[C@]12CCC(=O)C=C1CC[C@@H]1[C@@H]2[C@@H](O)C[C@@]2(C)[C@H]1CC[C@]2(O)C(=O)COC(=O)CCC(=O)O	inactive	26.6 µM (active)	18.8 µM (active)	26.6 µM (active)	inactive	inactive	inactive	inactive	inactive		inactive		inactive	9.99				
CCN(CCC#N)c1ccc(N=Nc2c(Cl)cc([N+](=O)[O-])cc2Cl)cc1	inactive	13.7 µM (active)	10.9 µM (active)	17.2 µM (active)	24.3 µM (active)	24.3 µM (active)	inactive	inactive		inactive	inactive	27.3 µM (active)	inactive	-0.554	inactive			
O=C(Oc1ccccc1)c1ccccc1C(=O)Oc1ccccc1	inactive	19.3 µM (active)	34.4 µM (active)	17.2 µM (active)			inactive				inactive	inactive	inactive	-7.29		49 µM (active)	inactive	54.5 µM (active)
CC(C)n1nc(-c2cc3cc(O)ccc3[nH]2)c2c(N)ncnc21	9.52 µM (active)	0.841 µM (active)	2.37 µM (active)	0.944 µM (active)	0.106 µM (active)	0.0944 µM (active)		0.335 µM (active)					inactive					
Cc1onc(-c2c(Cl)cccc2Cl)c1C(=O)N[C@@H]1C(=O)N2[C@@H]1SC(C)(C)[C@@H]2C(=O)O	inactive	inactive	inactive	inactive	inactive		inactive	inactive	inactive		inactive	inactive					inactive	inactive
O=c1c(-c2ccccc2)c1-c1ccccc1	inactive	3.76 µM (active)	4.73 µM (active)	4.73 µM (active)	5.96 µM (active)	5.31 µM (active)		29.8 µM (active)		26.8 µM [inconclusive] (active)	inactive	inactive	inactive	-33.7				
